Laboratory results as given in PubChem BioAssay (NCATS).
Results filed as inconclusive are left out. The source made the active and inactive calls. The call rests on the fitted dose curve; in most records, active means well fitted curve in the direction sought with a large enough effect; inconclusive means small, poorly fitted or top-dose-only effect, or another doubt; inactive means no such curve, though single readings can be large; an effect the other way counts as inactive or inconclusive.

Assays:
[1] = target: Protein phosphatase 1D (Homo sapiens) (UniProt O15297); assay: RapidFire Mass Spectrometry qHTS Assay for Modulators of WT P53-Induced Phosphatase 1 (WIP1) (AID 1347424);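 further: amount of dephosphorylated VEPPL-S-QETFS peptide product formed by WIP1; series mostly up to about 63 µM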
Sequence of Protein phosphatase 1D (Homo sapiens) (O15297 whole entry, looked up): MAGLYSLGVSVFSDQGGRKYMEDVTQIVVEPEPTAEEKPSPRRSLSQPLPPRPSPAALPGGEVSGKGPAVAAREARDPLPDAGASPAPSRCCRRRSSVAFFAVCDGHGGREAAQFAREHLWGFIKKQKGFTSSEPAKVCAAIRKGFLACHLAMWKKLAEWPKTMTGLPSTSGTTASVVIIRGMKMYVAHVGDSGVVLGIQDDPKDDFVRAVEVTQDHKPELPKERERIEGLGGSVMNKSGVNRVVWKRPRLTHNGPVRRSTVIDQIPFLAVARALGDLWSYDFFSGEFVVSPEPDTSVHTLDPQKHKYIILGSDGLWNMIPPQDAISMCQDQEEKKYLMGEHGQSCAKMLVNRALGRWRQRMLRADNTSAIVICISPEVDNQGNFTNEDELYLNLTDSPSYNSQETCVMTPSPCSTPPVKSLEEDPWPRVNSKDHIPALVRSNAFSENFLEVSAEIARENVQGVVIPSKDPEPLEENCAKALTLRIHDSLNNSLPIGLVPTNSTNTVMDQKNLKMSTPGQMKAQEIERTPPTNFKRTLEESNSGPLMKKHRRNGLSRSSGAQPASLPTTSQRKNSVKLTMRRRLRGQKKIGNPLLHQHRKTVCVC
Outline: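 WIP1 (10 nM final) was preincubated 1 h at room temperature with compounds in Tris-HCl pH 7.5, 30 mM MgCl2, TCEP, EGTA, BSA; 2 uM VEPPL-pS-QETFS phosphopeptide was added for 5 min, quenched with formic acid, and dephosphorylated product quantified by RapidFire MS.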

[2] = target: Protein phosphatase 1D (Homo sapiens) (UniProt O15297); assay: Rhodamine-PBP qHTS Assay for Modulators of WT P53-Induced Phosphatase 1 (WIP1) (AID 1347425)
Outline: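 WIP1 (5 nM final) was preincubated with compound for 1 hour at room temperature. It then dephosphorylated 10 uM VEPPL-pS-QETFS peptide in Tris-HCl pH 7.5 with 30 mM MgCl2. Released Pi was detected by 10 uM Rh-PBP fluorescence (ex 525/em 598 nm) read at 1-min intervals for 11 min, as delta f1 - f0.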

[3] = Primary qHTS for inhibitors of La Crosse Virus (LACV) - induced cell death in SH-SY5Y cells (AID 1508616);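 further: top concentration of the series differs between compounds; higher means more rescue of cells from virus-induced death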
Outline: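 Luminescent ATP readout (ATPLite 1step, 5 min room temperature) measured rescue from LACV-induced death after 6 days of infection at 0.01 MOI; normalized to infected DMSO wells and uninfected DMSO wells.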

[4] = target: Calcium and integrin-binding protein 1 (Homo sapiens) (UniProt Q99828); assay: Primary qHTS for Identification of Calcium Integrin Binding Protein 1 (CIB1) Competitor (AID 1508620);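 further: GST tagged CIB1 binding a fluorescein labelled alphaIIb integrin peptide tracer; top concentration of the series differs between compounds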
Sequence of Calcium and integrin-binding protein 1 (Homo sapiens) (Q99828 whole entry, looked up): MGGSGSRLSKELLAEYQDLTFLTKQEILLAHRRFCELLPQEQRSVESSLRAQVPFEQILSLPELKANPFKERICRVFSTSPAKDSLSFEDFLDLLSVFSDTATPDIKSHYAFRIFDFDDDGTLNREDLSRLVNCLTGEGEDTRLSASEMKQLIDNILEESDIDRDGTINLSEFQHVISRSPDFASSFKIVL
Outline: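 Fluorescence polarization competition: CIB1-GST (1 uM final) preincubated with compound 15 min at room temperature, then FITC-labeled alphaIIb peptide (100 nM final) added for another 15 min. Polarization read at Ex 480/Em 540.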

Measured: Potency

CCC(C(=O)OCCOCCN(CC)CC)c1ccccc1 (stereo unspecified)
inactive: all assays above

CN(C)CCOC(=O)C(c1ccccc1)C1(O)CCCC1 (stereo unspecified)
inactive: all assays above

CCCc1ncc(C[n+]2ccccc2C)c(N)n1
inactive: all assays above

CC(=O)O[C@]1(C(C)=O)CC[C@H]2[C@@H]3C=C(Cl)C4=CC(=O)CC[C@]4(C)[C@H]3CC[C@@]21C
inactive: all assays above

CN(C)CCN1C(=O)c2ccccc2N(C)c2ccccc21
inactive: all assays above

CC(C)[C@@H]1CC[C@@H](C)CC1=O
inactive: all assays above

CN1CCN(c2cc3c(cc2F)c(=O)c(C(=O)O)cn3-c2ccc(F)cc2)CC1
inactive: all assays above

COc1ccc2c(c1)c1c3n2CCN(C)C3=NCC1
inactive: all assays above

Nc1nc(-c2ccccc2)c(Br)c(=O)[nH]1
inactive: all assays above

C[C@@H](O)[C@H]1C(=O)N2C(C(=O)O)=C(S[C@@H]3CN[C@H](CNS(N)(=O)=O)C3)[C@H](C)[C@H]12
inactive: all assays above

CC(C(=O)O)c1cccc(Oc2ccccc2)c1 (stereo unspecified)
inactive: all assays above

Cl/C(=C\n1cncn1)c1ccc(Cl)cc1Cl
inactive: all assays above

C#C[C@]1(O)CC[C@H]2[C@@H]3[C@H](C)CC4=C(CCC(=O)C4)[C@H]3CC[C@@]21C
inactive: all assays above

O=C(CN1CCN(Cc2ccc3c(c2)OCO3)CC1)N1c2ccccc2Sc2ccccc21
inactive: all assays above

COc1ccc(CN(CCN(C)C)c2ncccn2)cc1
inactive: all assays above

COc1ccc(S(=O)(=O)N2c3ccc(Cl)cc3[C@@](O)(c3ccccc3Cl)[C@H]2C(=O)N2CCC[C@@H]2C(N)=O)cc1OC
inactive: all assays above

O=C(O)P(=O)(O)O
inactive: all assays above

CCCCCCCCCCCCOCCOCCOCCOCCOCCOCCOCCOCCOCCO
inactive: all assays above

NS(=O)(=O)c1cc(C(=O)O)cc(N2CCCC2)c1Oc1ccccc1
inactive: all assays above

COc1cc(N)c(Cl)cc1C(=O)NC1CCN(Cc2ccccc2)CC1
inactive: all assays above

Cc1c[nH]c2ccccc12
inactive: all assays above

N[C@H](C(=O)O)[C@@H](O)c1ccc(O)c(O)c1
inactive: all assays above

NS(=O)(=O)Cc1noc2ccccc12
inactive: all assays above

O=C(O)c1ccc(S(=O)(=O)N(Cl)Cl)cc1
inactive: all assays above

NC(=S)N/N=C/c1cccnc1
inactive: all assays above

CO[C@H]1C=CO[C@@]2(C)Oc3c(C)c(O)c4c(O)c(c(/C=N/N5CCN(C)CC5)c(O)c4c3C2=O)NC(=O)/C(C)=C\C=C[C@H](C)[C@H](O)[C@@H](C)[C@@H](O)[C@@H](C)[C@H](OC(C)=O)[C@@H]1C
inactive: all assays above

CCN(CC)CCNC(=O)c1cc(Br)c(N)cc1OC
inactive: all assays above

CCOC(=O)c1ccc(N)cc1
inactive: all assays above

O=C(O)CCC(=O)Nc1ccc(S(=O)(=O)Nc2nccs2)cc1
inactive: all assays above

Cc1ccc(S(=O)(=O)NC(=O)NC2CCCC2)cc1
inactive: all assays above

COc1ccc(-c2cc(C(F)F)nn2-c2ccc(S(N)(=O)=O)cc2)cc1F
inactive: all assays above

NCc1ccccc1Sc1ccccc1CO
inactive: all assays above

CC1(C)OC[C@@H]2O[C@@]3(C(=O)O)OC(C)(C)O[C@H]3[C@@H]2O1
inactive: all assays above

CC(CNC1CCCCC1)OC(=O)c1ccccc1 (stereo unspecified)
inactive: all assays above
